Measured values from PubChem BioAssay AID1745856 (National Center for Advancing Translational Sciences (NCATS), 2022).
Out of some 120,000 compounds screened, about 270 (0.23%) were called active. Where a call stands in place of a potency, no number is given. Inconclusive results (about 5%) are left out. Calls follow the shape of the full dose curve. This excerpt belongs to a sample that is enriched for actives.

assay: Primary qHTS Assay for Foot and Mouth Disease Virus Antivirals against NCGC Sytravon and CBC Compound Libraries: Firefly Luciferase Signal; settings: FMDV antiviral cell assay; series mostly up to 57.5 µM; also: nearly all actives have a fitted effect of over 60% in size
Potency is read from the fitted curve at half-maximal effect.

| Structure (SMILES) | Potency |
| --- | --- |
| COc1ccc(Cl)cc1NC(=O)COC(=O)c1nn(C)c(=O)c2ccccc12 | inactive |
| O=C(CN1CCN(C(=O)c2nn(Cc3ccccc3)c(=O)c3ccccc23)CC1)Nc1ccc(F)cc1 | inactive |
| Cn1cc2c(C(F)(F)F)cc(=O)n(CCC(=O)O)c2n1 | inactive |
| CC(C)Oc1ccc(C2CC(=O)NC3=C2C(=O)CC(C)(C)C3)cc1 (configuration not stated) | inactive |
| COc1cc(OC)cc(C(NC(=O)NOCc2ccccc2)c2nccn2C)c1 (configuration not stated) | inactive |
| CC1CCn2c(nc3cc(C(=O)N4CCN(c5ccccc5)CC4)ccc32)C1 (configuration not stated) | inactive |
| Cn1nc(C(=O)NCCc2ccc(F)cc2)c2ccccc2c1=O | inactive |
| Cc1cc(SCC(=O)NC(=O)NCC(C)C)nc2ccccc12 | inactive |
| CCC1CCCCN1S(=O)(=O)c1ccc(NC(=O)c2cc(-c3ccc(OC)cc3)on2)cc1 (configuration not stated) | inactive |
| Cc1cc(C)c2c(c1)C(=O)CCC2 | inactive |
| CCn1c(=O)c2sccc2n(CC(=O)N2CCOc3ccc(C)cc32)c1=O | inactive |
| Cn1c(=O)[nH]c(=O)c2c1nc(NC1CCCCC1)n2CCCc1ccccc1 | inactive |
| Cc1cnc(NC(=O)c2nc(C)n(-c3ccc(F)cc3)n2)s1 | inactive |
| O=C(OCc1ccc(Cl)cc1Cl)c1c(F)cccc1F | inactive |
| COc1nc2ccccc2nc1N1CCC(C(=O)NCc2ccccc2)CC1 | inactive |
| O=C(CN1CCN(CC(=O)Nc2ccccc2C(=O)c2ccccc2)CC1)Nc1cccc(F)c1 | inactive |
| Cc1nc(-c2ccc(F)cc2)sc1C(=O)N[C@H](C(=O)O)C(C)C | inactive |
| Cc1cc(-c2ccc(C)c(S(=O)(=O)N3c4ccccc4CC3C)c2)on1 (configuration not stated) | 14.1 µM (active) |
| Cc1cccc(N(C)C(=O)Cn2nc(Cc3cccnc3)c3ccccc3c2=O)c1 | inactive |
| Cc1nc2cc(NC(C)C(=O)Nc3cccc(Cl)c3Cl)ccc2o1 (configuration not stated) | inactive |
| Cc1cc(O)c2c(C)c(CC(=O)Nc3nc4ccccc4[nH]3)c(=O)oc2c1 | inactive |
| COc1ccc(Nc2cc(C(=O)NCCCN(C)c3ccccc3)c3ccccc3n2)c(OC)c1 | inactive |

| Structure (SMILES) | Potency |
| --- | --- |
| CC(=O)Nc1ccc(C(=O)COc2ncnc3sccc23)cc1 | inactive |
| CCN(CC)c1ccc(NS(=O)(=O)c2cc(-c3cc(C)no3)ccc2C)c(C)c1 | inactive |
| COC(=O)c1ccc(CNC(=O)CCCNC(=O)C(C)(C)C)cc1 | inactive |
| CCOc1cc(-c2nnc(SCC(=O)NC3CCCC3)nc2-c2ccc(OC)c(OCC)c2)ccc1OC | inactive |
| COc1nc2ccccc2nc1N1CCC(C(=O)Nc2ccccc2F)CC1 | inactive |
| COc1ccc(NC(=O)CSCc2cc(=O)n3cc(C)ccc3n2)cc1Cl | inactive |
| COC(=O)c1cccc(N=Cc2cc(Cl)ccc2O)c1 | inactive |
| N#C/C(=C/c1ccco1)c1nc2ccccc2[nH]1 | inactive |
| Cc1ccc(-c2csc3c2NC(=O)CC3c2ccc(C)cc2)cc1 (configuration not stated) | inactive |
| CC(NC(=O)Cn1nnn(-c2ccccc2)c1=O)c1ccccc1 (configuration not stated) | inactive |
| O=C(Oc1ccc(Br)cc1)c1cnccn1 | inactive |
| N#Cc1ccccc1N=Cc1ccc2ccccc2c1 | inactive |
| CCCc1cc(=O)oc2cc(OCC(=O)NCc3ccc(S(N)(=O)=O)cc3)ccc12 | inactive |
| CCCCCNC(=O)N(C)Cc1ccc(C(=O)OC)cc1 | inactive |
| Cc1ccccc1NC(=O)CSc1nc(C2CC2)n(-c2ccccc2)n1 | inactive |
| COc1ccc(NC(=O)COC(=O)c2nn(C)c(=O)c3ccccc23)cc1Cl | inactive |
| COc1ccc2c(C)c(CC(=O)N3CCN(c4ccccn4)CC3)c(=O)oc2c1OC | inactive |
| COc1ccccc1-c1nc(C#N)c(NCc2ccccc2)o1 | inactive |
| CCCc1cc(=O)oc2c(C)c(OCC(=O)OC(C)C)ccc12 | inactive |
| CC(NC(=O)C(=O)Nc1cc(Cl)ccc1Cl)c1ccccc1 (configuration not stated) | inactive |
| CC(C)(C)c1ccc(-c2nnc(-c3ccc(Br)o3)o2)cc1 | inactive |
| COc1ccc(/C=C2\Oc3cc(OS(=O)(=O)c4ccc(C)cc4)ccc3C2=O)c(OC)c1OC | inactive |

| Structure (SMILES) | Potency |
| --- | --- |
| CC(Oc1ccccc1F)C(=O)Nc1c(F)cccc1F (configuration not stated) | inactive |
| CC1CCCCN1C(=O)CSc1nc2ccccc2n1CCC#N (configuration not stated) | inactive |
| Cc1c(Cl)cccc1N(CC(=O)Nc1c(C)n(C)n(-c2ccccc2)c1=O)S(C)(=O)=O | inactive |
| CCOC(=O)c1cc(NCc2c(Cl)cccc2Cl)ccc1N1CCOCC1 | inactive |
| Cn1c(=O)[nH]c(=O)c2c(C(=O)O)cc(C3CC3)nc21 | inactive |
| O=C(CCc1nc2ccccc2s1)NC1CCCCCC1 | inactive |
| O=C(/C=C/c1ccc(Cl)cc1)OC1CCCCC1=O (configuration not stated) | inactive |
| Cn1nc(CC(=O)Nc2cccc(Cl)c2)c2ccccc2c1=O | 8.91 µM (active) |
| Cc1ccc(-c2ccc(CCC(=O)O)n2NC(=O)c2ccc(F)cc2)cc1 | inactive |
| O=C(CSc1n[nH]c(-c2cc(Cl)ccc2Cl)n1)N1CCCC1 | inactive |
| Cc1ccc(-c2cc(C(=O)N3CCCCCC3)c3ccccc3n2)o1 | inactive |
| O=C(Nc1ncn(Cc2ccc(Cl)cc2)n1)c1ccn(COc2ccc(F)cc2F)n1 | inactive |
| Cc1cccc(NC(=O)c2cc3cc(Br)ccc3oc2=O)c1 | inactive |
| COc1ccc2c(C)c(CC(=O)NCc3ccccc3Cl)c(=O)oc2c1 | inactive |
| Cc1nccn1CCc1nc2cc(NC(=O)C(C)C)ccc2n1C | inactive |
| Cc1ccc(-c2nc(CC(=O)NCc3ccc(Cl)cc3)cs2)o1 | inactive |
| Cc1cc(/C=C(/C#N)c2nc3ccccc3n2C)cc(C)c1O | inactive |
| COc1ccc(C23CC4CC(CC(C4)C2)C3)cc1C(=O)NC(c1ccccc1)c1ccccc1 | inactive |
| CCn1nc(C(=O)Nc2nnc(Cc3ccccc3)s2)c2ccccc2c1=O | inactive |
| COc1ccc(/C(=N/OC(=O)c2cccc(F)c2)c2nccc3cc(OC)c(OC)cc23)cc1OC | inactive |
| CC(C)c1cccc(NC(=O)Cc2c[nH]c3ccccc23)c1 | inactive |
| COc1ccc(-c2cc(C(=O)NC3CC(C)(C)NC(C)(C)C3)c3ccccc3n2)cc1OC | inactive |

| Structure (SMILES) | Potency |
| --- | --- |
| CCOc1ccc(N(Cc2ccccc2)C(=O)c2nc(S(C)(=O)=O)ncc2Cl)cc1 | 22.4 µM (active) |
| Cc1ccc(-c2noc(-c3occc3Br)n2)cc1 | inactive |
| Cc1ccc(NC(=O)c2cccc(CS(C)=O)c2)c(C)c1 (configuration not stated) | inactive |
| CCCNc1c(NC(=O)Nc2ccccc2C)c(=O)oc2ccccc12 | inactive |
| COC(=O)c1ccc(S(=O)(=O)Nc2cccc(C(=O)OC)c2)cc1 | inactive |
| Cn1ccnc1C(NC(=O)Cc1ccsc1)c1ccccc1F (configuration not stated) | inactive |
| Cc1ccc(C(=O)NC2CCSC2=O)cc1C (configuration not stated) | inactive |
| CCCC(=O)Nc1cccc(-c2cc3cc(F)ccc3[nH]2)c1 | inactive |
| N#Cc1ccccc1NC(=O)c1cnc2ccccc2n1 | inactive |
| Cc1ccc(Cn2c(Br)nc3c2c(=O)n(C)c(=O)n3C)cc1 | inactive |
| CC(Sc1nnc(CCC(N)=O)n1C1CC1)C(=O)c1c[nH]c2ccccc12 (configuration not stated) | inactive |
| COC(=O)CCCn1c(C)cc(C(=O)COC(=O)c2nccnc2N)c1C | inactive |
| O=S(=O)(NCC12CC3CC(CC(C3)C1)C2)c1cccs1 | inactive |
| FC(F)(F)c1cnc(Sc2nnc(C3CC3)n2-c2ccccc2)c(Cl)c1 | inactive |
| CCOc1ccccc1OCC(=O)Nc1cccc2ncccc12 | 8.91 µM (active) |
| CCOc1cc(-c2nnc(SCC(=O)NC3CCCCC3)nc2-c2ccc(OC)c(OCC)c2)ccc1OC | inactive |
| Cc1oc(C)c(C(=O)Nc2ccccc2O)c1C | inactive |
| CCCCN(CCCNC(=O)c1cc(Nc2ccccc2OC)nc2ccccc12)c1ccccc1 | inactive |
| CC(C)C(=O)NC(Nc1cccc(Cl)c1Cl)C(Cl)(Cl)Cl (configuration not stated) | inactive |
| O=C(CC12CC3CC(CC(C3)C1)C2)OCC(=O)c1ccc2c(c1)OCO2 | inactive |
| CC(=O)N1CCN(c2c([N+](=O)[O-])cnc3ccc(Br)cc23)CC1 | inactive |
| CC(C(=O)Nc1cccc(C#N)c1)n1nnc(-c2cccc(C(F)(F)F)c2)n1 (configuration not stated) | inactive |

| Structure (SMILES) | Potency |
| --- | --- |
| Cc1nn(CC(=O)NC(C)(C)C)c(C)c1S(=O)(=O)N1CCCC(C(=O)N2CCOCC2)C1 (configuration not stated) | inactive |
| [O-]/[N+](=C\c1ccc2ccccc2n1)c1ccccc1 | inactive |
| Cc1nc(NC(=O)C(C)Sc2nnc(-c3ccccc3F)n2CC(C)C)sc1C (configuration not stated) | inactive |
| CCCn1nc(C(=O)Nc2ncc(Cc3ccc(F)cc3)s2)ccc1=O | 31.6 µM (active) |
| COc1ccc(-c2cc(C(F)(F)F)nc(S(=O)(=O)CCC(=O)NCc3ccccc3)n2)cc1 | inactive |
| COc1ccc(-c2csc(Nc3cccc(C)n3)n2)cc1OC | inactive |
| Cc1cc(C(F)(F)F)nn1Cc1nc2c3c4c(sc3ncn2n1)CCC4 | inactive |
| CC1CCN(C(=O)c2cccnc2-c2nc3ccccc3s2)CC1 | inactive |
| COc1ccc(CN(C(=O)COc2ccc(C)cc2)c2ccccn2)cc1OC | inactive |
| CCN1CCCC1CNC(=O)c1cccc2c(=O)c(C)c(-c3ccccc3)oc12 (configuration not stated) | inactive |
| COc1ccc(-c2nc(CSCC(=O)NC3CCCCCC3)c(C)o2)cc1OC | 14.1 µM (active) |
| CC(=O)N1CCN(C(=O)CCC(=O)N2CCC(c3noc4cc(F)ccc34)CC2)CC1 | inactive |
| CCC(=O)Nc1ccc(C)cc1-c1nnc(SCC(=O)Nc2cc(Cl)ccc2Cl)[nH]c1=O | inactive |
| Cc1nc2cc(NC(C)C(=O)Nc3ccccc3F)ccc2o1 (configuration not stated) | inactive |
| CCC1CN(S(=O)(=O)c2cc(-c3cc(C)no3)ccc2C)c2cc(C)ccc2O1 (configuration not stated) | inactive |
| COC1CC(OC2CCC3(C=O)[C@H]4CCC5(C)C(C6=CC(=O)OC6)CCC5(O)[C@@H]4CCC3(O)C2)OC(C)C1O (some centres not stated) | 0.282 µM (active) |
| CCOc1ccc2c(c1)cc(C(=O)Nc1cc(OC)ccc1OC)n2C | inactive |
| O=C(NCc1cccnc1)C(F)(F)C(F)(F)C(F)(F)F | inactive |
| CCSc1ncc(Cl)c(C(=O)Nc2cc(C)ccc2C)n1 | inactive |
